# Bioassay records: PubChem BioAssay, Paczesny and Yang Labs, IUPUI and University of Michigan
# The entries come from a sample that favours hits as a whole.
# ST2 IL33 inh: inhibitors of human ST2 (IL1RL1) binding to IL-33; AlphaLISA ST2-Fc/biotin-IL-33 interaction, 1 h; inhibition, % for hits at 17 µM; hit rate 2.3% among 78,000; AID 1259354; in the data active = inhibition above about 30%
# Target sequence (Q01638 whole entry, looked up): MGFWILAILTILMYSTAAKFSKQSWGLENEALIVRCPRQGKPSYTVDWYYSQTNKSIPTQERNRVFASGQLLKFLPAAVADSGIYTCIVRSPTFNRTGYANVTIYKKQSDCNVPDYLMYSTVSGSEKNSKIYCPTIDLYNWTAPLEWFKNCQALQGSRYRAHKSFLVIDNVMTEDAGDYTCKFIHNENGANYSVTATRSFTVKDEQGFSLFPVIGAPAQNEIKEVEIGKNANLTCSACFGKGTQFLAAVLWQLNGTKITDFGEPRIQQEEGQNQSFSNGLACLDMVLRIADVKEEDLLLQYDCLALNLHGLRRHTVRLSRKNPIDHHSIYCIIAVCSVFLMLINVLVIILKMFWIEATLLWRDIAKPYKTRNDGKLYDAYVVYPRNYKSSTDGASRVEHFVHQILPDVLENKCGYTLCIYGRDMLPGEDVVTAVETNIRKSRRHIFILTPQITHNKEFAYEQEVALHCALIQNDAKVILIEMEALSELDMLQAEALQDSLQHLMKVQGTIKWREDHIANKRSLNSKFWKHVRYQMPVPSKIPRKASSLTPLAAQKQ
# Starred values were filed as active, the others as inactive; i = inactive; ! = repeats disagree.
SMILES,ST2 IL33 inh
NS(=O)(=O)c1ccc(NC(=O)c2ccccc2)cc1,i
CSc1nnnn1-c1ccccc1,i
Cc1ccc2nc(SCC(=O)c3ccc4c(c3)OCO4)[nH]c2c1,i
O=C(c1ccc2c(c1)C1C=CCC1C(c1cccc([N+](=O)[O-])c1)N2)N1CCCCC1 (configuration not stated),38%*
O=C(c1cccc2c1NC(c1ccc(Cl)cc1Cl)C1CC=CC21)N1CCCC1 (configuration not stated),i
Nc1c(Oc2ccccc2)c(Oc2ccccc2)c(N)c2c1C(=O)c1ccccc1C2=O,92%*
Cc1cc(C)c(C(=O)N2CCN(C)C(C(=O)O)C2)c(=O)[nH]1 (configuration not stated),i
O=C(Nc1cc(Cl)ccc1Cl)c1cc(-c2ccc3c(c2)OCO3)on1,i
O=C(O)c1ccc2c(c1)C1C=CCC1C(c1ccc(Br)cc1)N2 (configuration not stated),i
C=CCn1cc2c3c(cccc31)[C@H](CC(C)C)N[C@H](C(=O)NCc1ccccn1)C2,i
N#C/C(=C\c1ccc(F)cc1)c1nc(C2CC2)cs1,52%*
Cc1nc(N2CCC(N3CCN(C/C=C/c4ccccc4)CC3)CC2)nc2ccc(F)cc12,i
COc1ccc(Nc2nc(Nc3ccc(OC)cc3)c([N+](=O)[O-])cc2[N+](=O)[O-])cc1,i
O=C1NN(c2cccc(Cl)c2)C(=O)/C1=C\c1cccn1-c1ccc([N+](=O)[O-])cc1,59%*
Cc1ccc(NC2=C(NCCO)C(=O)c3ccccc3C2=O)cc1,51%*
CC(C)=CCC/C(C)=C/Cc1ccc(O)c(C(=O)c2c(O)cc(C(=O)O)cc2C=O)c1O,i
O=C1c2cccnc2CN1Cc1cc(-c2ccco2)on1,i
COc1ccc(N2C(=O)NC(=O)/C(=C/c3cc(Br)c(O)c([N+](=O)[O-])c3)C2=O)cc1,i
CC(=O)NC(=O)c1cc2ccccc2oc1=Nc1ccc(F)cc1,i
O=C1CC2(CCCCC2)Oc2ccc(O)cc21,i
CC(=O)n1cc(C(C[N+](=O)[O-])SCc2ccccc2)c2ccccc21 (configuration not stated),41%*
COc1cc(NC(=O)NC[C@H]2O[C@@H](CO)[C@@H](O)[C@H]2N2CCN(C)CC2)cc(OC)c1,i
Cc1ccc2oc(=O)c3c(c2c1)CC(C(F)(F)F)S3 (configuration not stated),i
COc1ccc(C2=Cc3cc(OC)c(OC)cc3/C(=C/c3ccc(OC)c(OC)c3)O2)cc1,i
COc1ccc(CNc2oc(COc3ccc(OC)cc3)nc2C#N)cc1,i
SMILES,ST2 IL33 inh
O=C(Nc1ccc2nsnc2c1)N1CCCCCC1,i
Cc1noc([C@@H]2C[C@H](NC(=O)c3ccco3)CN2C)n1,i
Cc1ccc(C)c(-c2csc(Nc3ncccn3)n2)c1,i
O=C(O)CN=C(NS(=O)(=O)c1ccccc1)c1ccccc1,38%*
CC(=O)OCCn1nc(-c2ccccc2)c2ccccc2c1=O,i
COc1ccc(N=Cc2c(O)cc(C)c(Cl)c2C)cc1,43%*
CC1(C)CNC(=O)c2nc(-c3cc4ccccc4[nH]3)[nH]c2C1,i
Cc1ccc(NC(=O)CC2SC(=Nc3ccccc3)NC2=O)c(C)c1 (configuration not stated),i
O=C(NCC1CCCO1)c1cc(Sc2cccc(Cl)c2)nc2ccccc12 (configuration not stated),i
CN1C[C@H](NC(=O)c2cccc3nccnc23)C[C@H]1CO,i
COC(=O)[C@@H]1Cc2ncn(C)c2CN1S(=O)(=O)c1ccc(C#N)cc1,i
COc1ccc(C(=O)Nc2c3c(nn2-c2cccc(C)c2C)CS(=O)C3)c(OC)c1 (configuration not stated),i
Cc1ccc(N=Cc2cccc(C(=O)O)c2O)cc1,i
COc1ccc2nc(C)cc(Nc3ccc(N(C)C)cc3)c2c1,52%*
CC1=NN(c2ccccc2)C(=O)/C1=C/c1cccc(C(=O)O)c1,i
CCN1CCN(Cc2ccc(N(CC)CC)cc2)CC1,58%*
CCSc1nnc2c(n1)OC(c1ccc(OC)c(O)c1)Nc1ccccc1-2 (configuration not stated),i
CC(CC(=O)n1nnc2ccccc21)c1ccccc1 (configuration not stated),i
COC(=O)C1=COC(O[C@@H]2O[C@H](CO)[C@@H](O)[C@H](O)[C@H]2O)/C2=C/COC(=O)CC3C(C(=O)OC)=COC(O[C@@H]4O[C@H](CO)[C@@H](O)[C@H](O)[C@H]4O)/C3=C/COC(=O)CC12 (some centres not stated),i
O=C(c1c(Cl)cccc1Cl)N1CCc2ccccc2C1,i
O=C(Nc1cccc([N+](=O)[O-])c1)c1ccccc1Cl,i
COc1ccc(/C=C2\SC(N3CCCC3)=NC2=O)cc1OC,i
Cn1c(C(=O)N(C/C=C/c2ccccc2)CCO)cc2ccccc21,i
N#Cc1nc(COc2ccc(Br)cc2)oc1N1CCN(Cc2ccccc2)CC1,56%*
CCOc1ccccc1C(=O)Nc1cc(N2CCCS2(=O)=O)ccc1C,i
SMILES,ST2 IL33 inh
CN=c1scc(-c2ccc(Cl)cc2)n1C,i
NC(=O)c1oc2ccccc2c1NC(=O)c1ccco1,i
COC(=O)c1c(NC(=O)c2ccc(Br)o2)sc2c1CCCC2,i
Cc1ccc(-c2cnc3ccccc3n2)cc1[N+](=O)[O-],i
Nc1c(Br)cc(O)c2c1C(=O)c1ccccc1C2=O,68%*
O=C(O)c1ccc2c(Nc3ccc(F)c(Cl)c3)c3c(nc2c1)CCCC3,i
COc1ccccc1C1C=C(Nc2ccc(C)cc2)C(=O)N1c1ccc(C)cc1 (configuration not stated),i
COCCCN1C(=O)N(Cc2ccc(OC)cc2)C(=O)C12CCN(Cc1cc3ccccc3[nH]1)CC2,i
O=c1oc2ccc(Br)cc2cc1-c1nnc(-c2ccccc2Br)o1,i
COc1ccccc1/C=C1/C(=O)N(c2ccccc2)N=C1C,i
COc1ccccc1C(=O)Nc1cc(C)ccc1OCc1cc(=O)n2oc(C)cc2n1,i
O=C(NCCCn1ccnc1)c1cc(-c2ccc(Cl)cc2)on1,i
COc1cccc(N2CC(NC(=O)C3CCCCC3)CC2=O)c1 (configuration not stated),i
CC1=CC(=O)C=C(C)C1=NOC(=O)/C=C\c1ccccc1,35%*
CCOC(=O)C(CC)Sc1nc2c(c(=O)n1-c1ccc(C)cc1)SCC2 (configuration not stated),i
COc1ccc(C2SCCN2S(=O)(=O)c2cccc(C)c2)cc1[N+](=O)[O-] (configuration not stated),31%*
CC1C(=O)C(C)C(c2ccc(F)cc2)NC1c1ccc(F)cc1 (configuration not stated),i
Cc1[nH]nc2c1C(c1cc(Br)cs1)C(C#N)=C(N)O2 (configuration not stated),33%*
Cc1cc(NC(=O)CS(=O)(=O)c2cn(Cc3ccccc3Cl)c3ccccc23)no1,i
CCOc1ccc(N(CC)S(=O)(=O)c2cccc3cccnc23)cc1,i
